Calls of active or inactive are those of the source.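 How the source made its calls: active means inhibition above the hit cutoff set in the earlier primary screen (cut at about 27% in these data); inactive means the rest.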
Target: Protein phosphatase methylesterase 1 (Homo sapiens) (UniProt Q9Y570)
Experiment: human PME-1 methylesterase inhibition confirmation – biochemical, fluorescence polarization, FP-Rh probe, triplicate (AID 2171);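 further: 0% = enzyme with DMSO and 100% = wells lacking PME-1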
Settings: recombinant PME-1, FP-Rh probe fluorescence polarization; at 5.9 µM; hits give high values

Protein phosphatase methylesterase 1 (Homo sapiens), sequence (Q9Y570 whole entry, looked up): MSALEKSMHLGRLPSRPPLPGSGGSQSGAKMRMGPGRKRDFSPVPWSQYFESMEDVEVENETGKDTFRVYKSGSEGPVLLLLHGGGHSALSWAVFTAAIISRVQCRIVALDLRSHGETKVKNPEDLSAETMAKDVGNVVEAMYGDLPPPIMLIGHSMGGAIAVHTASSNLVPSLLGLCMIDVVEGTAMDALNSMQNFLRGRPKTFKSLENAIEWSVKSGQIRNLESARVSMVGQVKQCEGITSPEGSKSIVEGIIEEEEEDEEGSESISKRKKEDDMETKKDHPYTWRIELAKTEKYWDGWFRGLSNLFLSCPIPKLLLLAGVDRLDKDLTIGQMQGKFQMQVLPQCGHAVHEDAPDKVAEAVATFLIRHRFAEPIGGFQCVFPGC

inhibition, active:
COc1cc(OC)cc(-c2nnc(Nc3nc4c(F)cccc4s3)o2)c1 56.2%, Cc1cc(C)c2[nH]c(O)c(N=NC3=NC(=O)CS3)c2c1 32%, CCOC(=O)C(C)On1c(-c2ccccc2)nc2ccc([N+](=O)[O-])cc21 (stereo not given) 34.2%, COc1ccc(N2CCN(C(=O)C3CCN(S(=O)(=O)c4ccc(F)cc4)CC3)CC2)cc1 59.1%, N#C/C(N=Nc1ccccc1O)=N\Nc1ccccc1O 53.1%, O=c1[nH]c(C2CCN(S(=O)(=O)c3ccc(F)cc3)CC2)nc2c1nnn2Cc1ccc2c(c1)OCCO2 41%, Brc1csc(/C=N/Nc2nc3ccccc3s2)c1 45.3%, O=C(N=Nc1c(O)[nH]c2ccccc12)c1cccs1 42.6%, CNc1ccc2c3c(cccc13)C(=O)N(C)C2=O 71.2%, CCC(=O)NC(c1ccccc1Cl)c1c(O)ccc2ccccc12 (stereo not given) 53.2%, Cc1ccc(N=Cc2nc(/C=C/c3cccc([N+](=O)[O-])c3)oc2O)cc1 30.2%, COc1cc(/C=N/NC(=O)c2cc3c(ccc4ccccc43)o2)cc(OC)c1O 29%, Cc1c(C(=O)O)cccc1-c1ccc(/C=N/Nc2ccc(Br)cc2)o1 39.6%, COc1ccc(-c2cc(-c3cc(OC)ccc3O)[nH]n2)cc1 71%, CCC(=O)Oc1ccc(C/C(=N\O)c2ccc(O)cc2O)o1 43%, COc1ccc2cc3c(N)c(C(=O)NCc4ccco4)sc3nc2c1 39.8%, N#Cc1c(N)nc2c3c(sc(=N)c2c1N)NC(=O)CC3c1ccccc1 (stereo not given) 29%, COc1cccc(N=Nc2c(=O)[nH]n3c(=O)c4c([nH]c23)CCC4)c1 36.8%, CC1=NN(c2ccccc2)C(=O)/C1=C/c1c(O)n(-c2ccc(F)c(Cl)c2)[nH]c1=O 49%, COc1cc2cc3c(N)c(C(=O)NCc4ccco4)sc3nc2cc1OC 110%

inhibition, inactive:
Nc1nonc1-n1nnc(C(=O)N/N=C/c2c[nH]c3ccccc23)c1-c1ccccc1 25.4%, COc1cc(/C=N/NC(=O)C(Cc2c[nH]c3ccccc23)NC(=O)OCc2ccccc2)cc([N+](=O)[O-])c1O (stereo not given) 15.4%, O=C(Nc1ccc(-c2csc(Nc3ccc(Cl)cc3)n2)cc1)c1cccc(C(F)(F)F)c1 -1.3%, O=c1[nH]c(C2CCCN(S(=O)(=O)c3ccccc3)C2)nc2c1nnn2Cc1ccccc1 (stereo not given) 22.6%, Cc1ccc2cc(C#N)c(SCc3nnc(-c4ccccc4[N+](=O)[O-])o3)nc2c1 25.1%, Cc1noc(NS(=O)(=O)c2ccc(NC(=O)Nc3ccc(Cl)c(Cl)c3)cc2)c1C -8.57%, N#CC(C#N)=NNc1ccc(S(=O)(=O)N2CCCCC2)cc1 14.8%, Nc1cc(Cl)nc(N/N=C/c2c(O)ccc3ccccc23)n1 21.6%, N[C@H](CSCc1ccccc1)C(=O)Nc1ccc([N+](=O)[O-])cc1 -1.96%, CCOC(=O)c1sc(N/N=C/c2cc(Br)c(O)c(OC)c2)nc1C 21.6%, Cc1ccc(C(=O)Nc2nnc(CC(=O)N/N=C/c3ccc(O)c(O)c3)s2)cc1 -26.6%, Oc1[nH]c2ccccc2c1C=Nc1ccc2c(c1)OCO2 23.6%, Oc1[nH]c2ccccc2c1N=Nc1nc2ccccc2s1 14.1%, O=C(O)c1cccc(-n2c(/C=C/c3ccc([N+](=O)[O-])cc3)nc3ccccc3c2=O)c1 24.3%, O=C(COc1ccccc1C(=O)N/N=C\c1ccc(O)c(O)c1)N/N=C/c1ccc(O)c(O)c1 -40.9%, COc1ccc(/C=N/Nc2snc(SC)c2C#N)cc1OC 24.9%, CC1=CC(C)(C)N2C(=O)C(=Nc3ccc(O)cc3)c3cccc1c32 4.13%, CCN(CC)C(=O)c1csc(Nc2cccc3ccccc23)n1 23.8%, Cc1cc(C)c(C#N)c(SCc2nc3ccccc3[nH]2)n1 11.9%, Cc1cc(C)c2c(N)c(C(=O)NN)sc2n1 10.5%

Reference: PubChem BioAssay
